Data from the supplement of paper PMC3334620.
Over roughly 33,000 sequences, “E-score (-0.5 to 0.5)” has its median near -0.011; the highest 2% begin near 0.28. What follows is part of a selection rich in the highest values, with near analogues and random picks from the rest.

These sequences were tested against T1, Gcr1 (UniProt P07261) (assay: PBM E-score (8-mer binding enrichment) (E-score (-0.5 to 0.5)); higher = stronger / more preferred TF binding). Settings: protein concentration: 100 nM; construct: GST-full length.
T1 sequence: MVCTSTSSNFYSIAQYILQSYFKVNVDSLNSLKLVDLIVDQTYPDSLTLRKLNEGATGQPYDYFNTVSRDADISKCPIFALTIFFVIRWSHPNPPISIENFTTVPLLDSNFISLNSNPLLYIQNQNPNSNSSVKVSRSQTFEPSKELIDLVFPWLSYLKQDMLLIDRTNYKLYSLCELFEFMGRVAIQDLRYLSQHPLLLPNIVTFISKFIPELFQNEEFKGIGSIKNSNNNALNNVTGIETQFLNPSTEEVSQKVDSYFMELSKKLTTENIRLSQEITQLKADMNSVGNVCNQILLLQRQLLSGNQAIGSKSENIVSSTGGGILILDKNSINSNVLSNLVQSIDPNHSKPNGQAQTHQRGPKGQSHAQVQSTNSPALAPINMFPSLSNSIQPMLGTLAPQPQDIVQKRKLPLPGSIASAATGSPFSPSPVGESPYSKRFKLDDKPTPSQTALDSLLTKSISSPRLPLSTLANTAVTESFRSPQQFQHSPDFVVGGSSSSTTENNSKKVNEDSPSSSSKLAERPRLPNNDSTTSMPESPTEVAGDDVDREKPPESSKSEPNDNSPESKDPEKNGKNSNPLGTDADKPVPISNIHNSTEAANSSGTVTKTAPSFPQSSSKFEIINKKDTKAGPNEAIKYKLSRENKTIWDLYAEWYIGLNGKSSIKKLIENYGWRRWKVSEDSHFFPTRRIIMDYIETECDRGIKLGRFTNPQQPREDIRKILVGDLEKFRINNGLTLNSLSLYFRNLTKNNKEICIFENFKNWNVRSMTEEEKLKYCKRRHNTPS
Summary of the method: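 Yeast transcription factors carrying a GST tag, as full-length proteins or DNA-binding domains, were produced by PURExpress in vitro transcription/translation. About 100-200 nM protein was applied to universal all-10-mer Agilent arrays, double-stranded by primer extension on fresh or once-stripped slides. Bound protein was detected with fluorescent anti-GST, and scans were normalised with masliner. The Universal PBM Analysis Suite gave each ungapped eight-base word, pooled with its reverse complement, an E-score, a modified Wilcoxon-Mann-Whitney statistic.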

| Sequence | PBM E-score |
| --- | --- |
| CTGGATCA | -0.0687 |
| AGGCACCA | 0.136 |
| AAGACTCC | 0.0934 |
| AGGCTCCA | 0.263 |
| CTTATAAA | 0.291 |
| AAGGAAGA | -0.00011 |
| ACTGGTCC | -0.314 |
| CGGAATCC | 0.417 |
| CCGATGAC | -0.0977 |
| CCCCACAA | 0.305 |
| AATACAGT | -0.0143 |
| CATTTGGA | 0.172 |
| TAATTGAA | 0.228 |
| ATAATTAC | 0.0678 |
| AGGGCTCC | 0.143 |
| CCAGCTGG | 0.157 |
| AATAGACA | -0.116 |
| TGCATCCA | 0.182 |
| TACCCCGA | -0.036 |
| GTCAGGAA | 0.104 |
| AGCTTCCG | 0.433 |
| ATAATGGG | 0.326 |
| CCATAGGC | -0.00913 |
| CAAGCCCC | -0.18 |
| CGACATTC | -0.0306 |

| Sequence | PBM E-score |
| --- | --- |
| ACGGACGC | 0.14 |
| GGTGCTGA | 0.335 |
| AAAAGGAA | 0.361 |
| AAGATATT | 0.125 |
| ATTGGGTG | 0.085 |
| AGGTTGCC | 0.28 |
| CAGATAAC | -0.13 |
| CTGGCACC | 0.392 |
| TAGTCTGA | -0.0964 |
| GGGCACCA | 0.364 |
| AACTGTGC | -0.181 |
| AAGGAACG | -0.0671 |
| AACGGGGA | -0.00775 |
| GAGGTGCA | -0.125 |
| CCTGCGTA | 0.0119 |
| AAGCAGAT | -0.03 |
| CTGGATTC | 0.361 |
| CCGGATGA | 0.112 |
| GAAAGGAA | 0.0552 |
| ACGTTCAC | -0.22 |
| CCGCAGCG | 0.0315 |
| AATGCCAC | -0.0507 |
| CTGTATCC | 0.207 |
| GGCGTCCC | 0.362 |
| AGAAGCCT | 0.273 |

| Sequence | PBM E-score |
| --- | --- |
| GCCCTGGA | -0.0767 |
| CTCCCCGC | 0.196 |
| GAGCAGCC | 0.217 |
| GGGCTCCA | 0.318 |
| CTCCGATC | -0.00026 |
| CCTGTATA | 0.2 |
| GGTTAACC | -0.194 |
| ATTGGAAC | 0.221 |
| CGGCGTCA | 0.0965 |
| ATGACCCG | -0.321 |
| GTAGTGGA | 0.285 |
| CGCCAATA | 0.144 |
| AACGAGGG | 0.0827 |
| TATGCCCA | -0.14 |
| CCAGCGTA | -0.178 |
| AGTTCCTA | 0.116 |
| CAGCACCC | 0.277 |
| CGGGTGTC | -0.116 |
| CAGCAACC | 0.287 |
| CAAAATTG | 0.0415 |
| ACCGGAAC | 0.203 |
| GGAAGGCA | 0.0904 |
| ACCAGGAA | 0.0492 |
| CCTTCCAG | 0.0686 |
| GTTTTGTA | 0.0369 |

| Sequence | PBM E-score |
| --- | --- |
| CTTCCAAA | 0.338 |
| AGAACTGG | 0.262 |
| GCTACCAC | 0.323 |
| CGACATTA | 0.306 |
| ACGCTGAT | -0.0742 |
| ACCCACTC | 0.0683 |
| TCCACTCA | 0.189 |
| ATCCACTA | 0.369 |
| AGGCAGCC | 0.382 |
| GACGCTGC | 0.332 |
| AAGGATGT | 0.0399 |
| ACTCTAAC | 0.00366 |
| AAGTTCAA | 0.0288 |
| TGCGTCCA | 0.0639 |
| GCGCGCCA | 0.0132 |
| AAGGCGGT | 0.00689 |
| AAATCGCA | -0.021 |
| AATTTACT | 0.155 |
| ACGGGGGC | -0.08 |
| AAGGGCAC | -0.16 |
| CCAACCAA | 0.0612 |
| AGCACCAG | 0.156 |
| CACGCCTC | -0.0746 |
| TCTTCTAA | 0.329 |
| TACAGGTA | 0.0633 |

| Sequence | PBM E-score |
| --- | --- |
| AGTCGGAC | -0.093 |
| ACCTCCTC | -0.194 |
| AAGGTGCA | -0.0118 |
| GAGCGACA | -0.0391 |
| GGAGCCAA | 0.33 |
| CTACGAAG | 0.0785 |
| ATTCTCGG | 0.123 |
| AGAATCCT | 0.252 |
| GACGCATA | 0.141 |
| TACCTGAA | 0.0937 |
| CTTTAGGA | 0.249 |
| AGGCGCGC | 0.16 |
| AGACGCGA | 0.214 |
| CAATCGAG | 0.00485 |
| CAACAGGA | 0.226 |
| AGCCCGTG | -0.0206 |
| CCCACTAC | 0.187 |
| CCGAAGGC | -0.158 |
| GCTGGACA | -0.0923 |
| ACAGGACG | 0.26 |
| CTCCGCGA | 0.0908 |
| CACCGGTC | -0.271 |
| CGGCAGAC | -0.254 |
| AGGAGTCA | -0.0283 |
| GACAGGAC | 0.0783 |

| Sequence | PBM E-score |
| --- | --- |
| AAGCTTCC | 0.353 |
| GCCATCCA | 0.086 |
| GCGTATAA | 0.353 |
| ATATTCCG | 0.131 |
| CCGCCCTA | -0.0561 |
| GTTCCTAA | 0.237 |
| ACATCCCA | 0.0139 |
| CACTCTGG | 0.0408 |
| ATAAGCTA | -0.078 |
| CGGGCTTA | 0.00411 |
| CGGGATGA | -0.188 |
| AATACAAT | -0.0331 |
| AAGGTAAA | 0.0141 |
| TCCTAGAA | 0.174 |
| TACAAAAA | 0.0752 |
| ACATGTGA | -0.0765 |
| AAGCCGAT | -0.0786 |
| ACGCTGCT | 0.34 |
| ATACGAAG | 0.293 |
| AGAAGCAC | 0.126 |
| GCGCCCAC | 0.317 |
| CCACAATA | 0.3 |
| GTAGGATA | -0.109 |
| TGCGCCCA | 0.0933 |
| CTCTTTAA | -0.101 |

| Sequence | PBM E-score |
| --- | --- |
| AGTGGACG | 0.315 |
| CTCCACAA | 0.0774 |
| ACACGCAC | 0.0159 |
| GGCAATGA | -0.202 |
| GCGTCTCC | 0.317 |
| GTAATGGA | 0.0927 |
| CAGAGAAA | -0.0752 |
| GAGTTGCA | -0.0956 |
| CGACGAAG | -0.219 |
| AGGGAATA | 0.0244 |
| AAGAAGCA | 0.165 |
| ATACAGGC | 0.223 |
| AGTGGTGC | 0.305 |
| GAAGGGAC | -0.279 |
| CCTTCTAC | 0.0671 |
| ATCTATGA | -0.0683 |
| CTCCTGAA | 0.085 |
| CGCAGCAG | 0.0351 |
| GCCAGGTA | 0.0834 |
| ACAGGATG | 0.372 |
| GCCGCAGC | 0.0591 |
| GCGCCTGA | 0.171 |
| CCGGAGAA | -0.189 |
| ATAAAGGG | 0.123 |
